Test results from PubChem BioAssay.

Experiment: COS7 lysate on small-molecule microarray, probe aHis, 635 nm (AID 1123);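 note: z-score combines 667nm fluorescence intensity with signal-to-noise per printed compound spot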
Conditions: COS7 cell lysate, fluorescence, higher = more signal

Structure (SMILES)	composite z-score
C=C(COC)/C(=C/C[C@H](OC(C)=O)c1ccc(CO)o1)c1cc(C(=O)OC)ccc1OC	0.107
O=C(NCCN1CCOCC1)C1N=C(c2ccc(OCCCO)cc2)N(c2ccccc2)O1 (stereo not given)	2.79
COCCOC(=O)N1C(=O)[C@@]2(c3cc(C#CCCO)ccc31)[C@H](C(=O)N1CCCCCCC1)[C@H]1C(=O)O[C@H](c3ccccc3)[C@H](c3ccccc3)N1[C@@H]2c1ccc(OCCO)cc1	2.75
COc1cc(Br)cc(C(O)C2C=CC3C(=O)N(C)C(=O)C3N2N2CCCCC2)c1OC (stereo not given)	1.28
C=C(C)[C@@H]1CC=C(C(O)C2C=CC3C(=O)N(C)C(=O)C3N2Nc2ccccc2)CC1 (stereo not given in full)	0.491
O=C(N1CCCCC1)[C@]1(Cc2ccccc2)N=C(c2ccc(OCCCO)cc2)O[C@@H]1c1ccccc1	1.24
CC(C)c1ccc(NN2C(C(O)c3ccc(B(O)O)cc3)C=CC3C(=O)N(c4ccccc4)C(=O)C32)cc1 (stereo not given)	2.32
C=CCNC(=O)[C@@H]1[C@H]2C(=O)O[C@H](c3ccccc3)[C@H](c3ccccc3)N2[C@H](c2ccccc2OCCO)[C@@]12C(=O)N(C(=O)OCCOC)c1ccccc12	0.938
CC(C)C(O)C1C=CC2C(=O)N(c3ccccc3)C(=O)C2N1Nc1ccc([N+](=O)[O-])cc1 (stereo not given)	1.84
COC(=O)[C@@]1(Cc2ccc(OC)cc2)[C@@H]2C(=CC(=O)[C@H]2CC(=O)C(=O)N2CCCC2)CN1C(=O)c1ccccc1	2.23
COC(=O)[C@@]1(Cc2ccc(OC)cc2)[C@H]2c3cc(C(=O)N(C)C)n(Cc4ccc(S(C)(=O)=O)cc4)c3C[C@H]2CN1C(=O)c1ccccc1	2.72
COCCOC(=O)N1C(=O)[C@@]2(c3cc(C#CC4(O)CCCCCC4)ccc31)[C@H](c1ccc(OCCO)cc1)N1[C@H](c3ccccc3)[C@H](c3ccccc3)OC(=O)[C@H]1[C@@H]2C(=O)N1CCN(c2ncccn2)CC1	1.46
COc1ccc(C#Cc2ccc3c(c2)[C@]2(C(=O)N3)[C@H](C(=O)Nc3nc4ccccc4s3)[C@H]3C(=O)O[C@H](c4ccccc4)[C@H](c4ccccc4)N3[C@@H]2c2ccc(O)cc2)cc1	2.65
OCCCC1=CC(c2cccs2)N(Cc2cc3c(cc2Br)OCO3)CC1 (stereo not given)	0.713
CCN(CC)c1ccc(N2CC=CC34O[C@@H]5C=CCCOC(=O)C5[C@H]3C(=O)N(CCCCCCO)[C@@H]4C2=O)cc1 (stereo not given in full)	2.79
CCCCCN1CC=CC23O[C@@H]4/C=C\CCC(C)OC(=O)C4[C@H]2C(=O)N(C(C)CO)[C@@H]3C1=O (stereo not given in full)	-0.0346
CC(C)OC(=O)C=C1C[C@@H](c2ccccn2)O[C@@H](c2ccccn2)O1	0.407
C=CCOC(=O)[C@H]1[C@@H]2C(=O)O[C@@H](c3ccccc3)[C@@H](c3ccccc3)N2[C@@H](c2ccc(OCCOC(=O)[C@@H]3C[C@@H]4C(=O)N[C@@H](CCCCNC(C)=O)C(=O)N4[C@@H]3c3ccc(O)cc3)cc2)[C@]12C(=O)Nc1ccccc12	1.94

Structure (SMILES)	composite z-score
Cc1nc2cc(Br)ccc2c(=O)o1	0.495
C=CCOC(=O)[C@H]1[C@@H]2C(=O)O[C@@H](c3ccccc3)[C@@H](c3ccccc3)N2[C@@H](c2ccc(OCCOC(=O)[C@H]3C[C@H]4C(=O)N[C@@H](CCCCNC(C)=O)C(=O)N4[C@H]3c3ccc(O)cc3)cc2)[C@]12C(=O)Nc1ccc(I)cc12	0.837
C=C[C@@H](COC(=O)OC(C)(C)C)N(Cc1ccc(OC)cc1)S(=O)(=O)c1ccc(Br)cc1	0.456
COc1ccc([Si](C)(C)[C@H]2[C@H](CCO)O[C@@]3(C(=O)N(Cc4ccc(N(C=O)c5ccccc5)cc4)c4ccccc43)[C@@H]2C)cc1	0.407
COCCOC(=O)N1C(=O)[C@@]2(c3cc(C#Cc4ccc(OC)cc4)ccc31)[C@H](c1ccc(OCCO)cc1)N1[C@H](c3ccccc3)[C@H](c3ccccc3)OC(=O)[C@H]1[C@@H]2C(=O)N1CCN(c2ncccn2)CC1	0.977
COc1ccc(C#Cc2ccc3c(c2)[C@]2(C(=O)N3)[C@H](c3ccccc3OCCO)N3[C@H](c4ccccc4)[C@H](c4ccccc4)OC(=O)[C@H]3[C@@H]2C(=O)Nc2nc3ccccc3s2)cc1	0.646
CCCC[C@@H]1C[C@H]1[C@@H](NC(=O)C(C)(C)C)c1ccc(C(F)(F)F)cc1	0.834
COC(=O)C(CC#Cc1ccc2c(c1)[C@]1(C(=O)N2)[C@H](c2ccc(OCCO)cc2)N2[C@H](c3ccccc3)[C@H](c3ccccc3)OC(=O)[C@H]2[C@@H]1C(=O)Nc1nc2ccccc2s1)C(=O)OC	2.4
COc1ccc(CCNC(=O)[C@@]2(Sc3ccc(C)cc3)CC(=O)N(C(C)C)[C@@H]2c2ccc(CO)cc2I)cc1	1.04
COC(=O)[C@@]1(Cc2ccc(F)cc2)[C@H]2c3cc(C(=O)N4CCCC4)n(Cc4ccc(S(C)(=O)=O)cc4)c3C[C@H]2CN1C(=O)c1ccccc1	3.34
O=C1c2ccccc2[C@](Cc2ccccc2I)(C(=O)NCCN2CCOCC2)[C@H](c2ccc(CO)cc2)N1C1CCCCC1	1.41
COC(=O)[C@@]1(CCS(=O)(=O)c2ccccc2)N=C(c2ccc(OCCCO)cc2)O[C@H]1c1ccccc1CN=[N+]=[N-]	2.4
COCCOC(=O)N1C(=O)[C@@]2(c3cc(C#CCNC(N)=O)ccc31)[C@H](C(=O)Nc1nc3ccccc3s1)[C@H]1C(=O)O[C@H](c3ccccc3)[C@H](c3ccccc3)N1[C@@H]2c1ccc(OCCO)cc1	0.481
CC(C)NC(=O)[C@@H]1c2ccccc2C(=O)N(C2Cc3ccccc3C2)[C@H]1c1ccc(CO)cc1	1.62
CC(C)=CCCC(C)=CC(O)C1C=CC2C(=O)N(C)C(=O)C2N1Nc1ccccc1 (stereo not given)	2.66
[N-]=[N+]=NCc1ccccc1C[C@]1(C(=O)N2CCCCC2)N=C(c2ccc(OCCCO)cc2)O[C@H]1c1ccccc1N=[N+]=[N-]	2.45
CCOC(=O)C[C@H]1[C@H](OC(=O)c2ccc(C(=O)c3ccccc3)cc2)[C@@H](NC(=O)CC(C)C)c2cc(OCCCO)ccc2N1C(=O)c1ccc2ccccc2n1	1.21
